# Measured values: article PMC7862700, “An all-to-all approach to the identification of sequence-specific readers for epigenetic DNA modifications on cytosine”
# How the values were obtained:
# Assay in all cases: DAPPL (digital affinity profiling via proximity ligation, sequencing); 10 mM Tris-HCl pH 7.5, 50 mM NaCl, 1 mM DTT, 4% glycerol, room temperature, 30 min; GST-TFs on glutathione beads, 16-mer random dsDNA library, 0.1% formaldehyde crosslink after washing; high values mean tight binding
# Conditions in all cases: protein: recombinant; tags: N-terminal GST; dsDNA, one strand shown
# ERF = target: T1, ERF (Homo sapiens, UniProt P50548 1-548)
# T1 sequence: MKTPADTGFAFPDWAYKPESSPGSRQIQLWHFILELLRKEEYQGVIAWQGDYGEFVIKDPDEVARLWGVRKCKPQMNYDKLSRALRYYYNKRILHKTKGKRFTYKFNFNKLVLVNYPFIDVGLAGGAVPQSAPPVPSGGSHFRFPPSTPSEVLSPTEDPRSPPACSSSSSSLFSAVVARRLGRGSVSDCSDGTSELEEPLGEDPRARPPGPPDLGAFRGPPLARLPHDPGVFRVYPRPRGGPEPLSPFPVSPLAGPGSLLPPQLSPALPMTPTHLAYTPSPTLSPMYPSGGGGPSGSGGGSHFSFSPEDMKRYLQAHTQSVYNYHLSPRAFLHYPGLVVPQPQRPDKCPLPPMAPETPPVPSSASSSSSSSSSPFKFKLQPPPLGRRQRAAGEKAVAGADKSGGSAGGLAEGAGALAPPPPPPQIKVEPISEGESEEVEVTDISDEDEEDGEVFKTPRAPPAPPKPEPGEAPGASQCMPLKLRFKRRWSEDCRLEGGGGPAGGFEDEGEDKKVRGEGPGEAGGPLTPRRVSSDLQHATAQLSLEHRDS
# Method in brief: (§1)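 Binding signal is each hexamer's read frequency for a factor divided by its frequency in the tag-only sample. The factors were GST-fused human transcription factors from yeast, captured on glutathione beads, DNA-barcoded and pooled with that sample. Pools were incubated with 200 nmole of a random double-stranded 16-mer DNA library in Tris/NaCl/DTT/glycerol buffer at room temperature for 30 min, then washed, crosslinked with 0.1% formaldehyde, proximity-ligated with BsaI/T4 ligase (1 h, 37 °C), PCR-amplified and sequenced on an Illumina NextSeq500.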
# ETV3L = target: T2, ETV3L (Homo sapiens, UniProt Q6ZN32 1-361)
# T2 sequence: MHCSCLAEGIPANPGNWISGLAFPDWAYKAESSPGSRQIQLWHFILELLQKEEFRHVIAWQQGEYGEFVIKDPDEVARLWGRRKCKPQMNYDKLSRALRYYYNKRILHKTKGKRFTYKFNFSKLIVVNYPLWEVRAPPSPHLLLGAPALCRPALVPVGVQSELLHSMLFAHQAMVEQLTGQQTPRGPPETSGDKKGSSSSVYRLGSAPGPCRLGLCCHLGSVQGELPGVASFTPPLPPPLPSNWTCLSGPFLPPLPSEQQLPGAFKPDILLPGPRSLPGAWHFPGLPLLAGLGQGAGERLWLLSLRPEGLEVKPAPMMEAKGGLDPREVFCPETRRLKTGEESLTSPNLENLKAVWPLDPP
# Method in brief: as §1
# ETS2 = target: T3, ETS2 (Homo sapiens, UniProt P15036 1-469)
# T3 sequence: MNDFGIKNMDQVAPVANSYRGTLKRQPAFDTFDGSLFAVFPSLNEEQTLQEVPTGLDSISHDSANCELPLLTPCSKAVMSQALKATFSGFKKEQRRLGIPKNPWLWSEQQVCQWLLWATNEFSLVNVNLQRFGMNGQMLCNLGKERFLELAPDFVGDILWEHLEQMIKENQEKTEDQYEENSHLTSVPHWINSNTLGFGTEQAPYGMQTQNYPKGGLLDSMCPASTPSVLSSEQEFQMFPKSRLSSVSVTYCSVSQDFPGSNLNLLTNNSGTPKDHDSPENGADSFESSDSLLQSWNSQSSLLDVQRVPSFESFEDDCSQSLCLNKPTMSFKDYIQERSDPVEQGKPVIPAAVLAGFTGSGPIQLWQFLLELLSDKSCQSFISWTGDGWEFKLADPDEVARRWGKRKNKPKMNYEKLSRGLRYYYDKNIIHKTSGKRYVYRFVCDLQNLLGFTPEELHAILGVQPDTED
# Method in brief: as §1
# SPDEF = target: T4, SPDEF (Homo sapiens, UniProt O95238 1-335)
# T4 sequence: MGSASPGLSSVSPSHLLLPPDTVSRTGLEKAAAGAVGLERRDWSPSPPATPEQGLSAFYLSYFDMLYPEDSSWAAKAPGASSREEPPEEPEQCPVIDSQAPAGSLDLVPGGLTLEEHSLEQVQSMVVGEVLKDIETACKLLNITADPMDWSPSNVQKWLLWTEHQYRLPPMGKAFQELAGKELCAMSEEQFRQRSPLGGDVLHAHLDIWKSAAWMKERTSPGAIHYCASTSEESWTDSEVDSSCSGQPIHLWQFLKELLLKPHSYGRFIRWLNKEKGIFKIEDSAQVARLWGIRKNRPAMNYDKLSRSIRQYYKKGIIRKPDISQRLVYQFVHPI
# Method in brief: as §1
# ETV7 = target: T5, ETV7 (Homo sapiens, UniProt Q9Y603 1-341)
# T5 sequence: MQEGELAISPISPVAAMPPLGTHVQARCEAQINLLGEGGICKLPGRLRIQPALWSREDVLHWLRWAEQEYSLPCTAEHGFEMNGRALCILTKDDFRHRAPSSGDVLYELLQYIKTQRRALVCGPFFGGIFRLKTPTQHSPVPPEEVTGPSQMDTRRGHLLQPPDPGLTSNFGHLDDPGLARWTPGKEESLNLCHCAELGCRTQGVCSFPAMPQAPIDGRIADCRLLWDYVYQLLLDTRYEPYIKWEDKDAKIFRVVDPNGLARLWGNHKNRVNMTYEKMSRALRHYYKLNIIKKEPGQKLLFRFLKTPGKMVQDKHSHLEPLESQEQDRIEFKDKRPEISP
# Method in brief: as §1
# ELF5 = target: T6, ELF5 (Homo sapiens, UniProt Q9UKW6-2 1-255)
# T6 sequence: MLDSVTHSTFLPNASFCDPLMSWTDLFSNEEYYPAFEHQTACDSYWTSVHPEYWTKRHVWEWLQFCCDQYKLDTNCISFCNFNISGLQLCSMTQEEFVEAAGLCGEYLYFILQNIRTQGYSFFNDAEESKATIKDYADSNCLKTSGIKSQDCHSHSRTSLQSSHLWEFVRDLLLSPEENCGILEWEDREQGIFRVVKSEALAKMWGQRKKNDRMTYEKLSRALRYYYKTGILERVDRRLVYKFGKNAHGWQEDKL
# Method in brief: as §1
# ETV3 = target: T7, ETV3 (Homo sapiens, UniProt P41162-2 1-143)
# T7 sequence: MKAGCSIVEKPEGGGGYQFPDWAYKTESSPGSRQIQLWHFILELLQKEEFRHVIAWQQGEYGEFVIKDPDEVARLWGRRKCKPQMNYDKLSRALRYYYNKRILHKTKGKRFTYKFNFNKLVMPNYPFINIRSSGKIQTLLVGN
# Method in brief: as §1
# ETV6 = ETV6 (Homo sapiens, UniProt P41212 1-452)
# Chain of ETV6 (P41212 whole entry): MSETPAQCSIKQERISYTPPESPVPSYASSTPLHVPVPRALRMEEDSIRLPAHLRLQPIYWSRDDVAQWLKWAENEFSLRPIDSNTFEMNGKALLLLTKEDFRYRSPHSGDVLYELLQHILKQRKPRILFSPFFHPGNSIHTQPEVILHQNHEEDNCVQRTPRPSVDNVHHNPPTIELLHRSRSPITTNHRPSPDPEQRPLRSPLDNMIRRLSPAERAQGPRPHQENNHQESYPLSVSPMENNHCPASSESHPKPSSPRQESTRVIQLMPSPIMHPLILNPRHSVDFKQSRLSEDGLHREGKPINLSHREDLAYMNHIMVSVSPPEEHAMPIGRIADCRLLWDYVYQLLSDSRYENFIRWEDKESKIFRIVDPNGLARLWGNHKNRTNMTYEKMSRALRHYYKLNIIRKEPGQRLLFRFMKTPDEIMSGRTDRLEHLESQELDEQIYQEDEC
# Method in brief: as §1
Sequence,binding signal (ERF),binding signal (ETV3L),binding signal (ETS2),binding signal (SPDEF),binding signal (ETV7),binding signal (ELF5),binding signal (ETV3),binding signal (ETV6)
ACGACG,"1.14 fold enrichment (6-mer frequency, TF over GST control)","1.08 fold enrichment (6-mer frequency, TF over GST control)","1.12 fold enrichment (6-mer frequency, TF over GST control)","1.14 fold enrichment (6-mer frequency, TF over GST control)","1.25 fold enrichment (6-mer frequency, TF over GST control)","1.15 fold enrichment (6-mer frequency, TF over GST control)","1.16 fold enrichment (6-mer frequency, TF over GST control)","1.2 fold enrichment (6-mer frequency, TF over GST control)"
CCTGAA,"1.37 fold enrichment (6-mer frequency, TF over GST control)","1.35 fold enrichment (6-mer frequency, TF over GST control)","1.33 fold enrichment (6-mer frequency, TF over GST control)","1.48 fold enrichment (6-mer frequency, TF over GST control)","1.22 fold enrichment (6-mer frequency, TF over GST control)","1.5 fold enrichment (6-mer frequency, TF over GST control)","1.4 fold enrichment (6-mer frequency, TF over GST control)","1.27 fold enrichment (6-mer frequency, TF over GST control)"
CGGATA,"1.17 fold enrichment (6-mer frequency, TF over GST control)","1.13 fold enrichment (6-mer frequency, TF over GST control)","1.3 fold enrichment (6-mer frequency, TF over GST control)","1.93 fold enrichment (6-mer frequency, TF over GST control)","1.09 fold enrichment (6-mer frequency, TF over GST control)","1.37 fold enrichment (6-mer frequency, TF over GST control)","1.33 fold enrichment (6-mer frequency, TF over GST control)","1.21 fold enrichment (6-mer frequency, TF over GST control)"
GGAAGC,"1.43 fold enrichment (6-mer frequency, TF over GST control)","1.5 fold enrichment (6-mer frequency, TF over GST control)","1.6 fold enrichment (6-mer frequency, TF over GST control)","1.55 fold enrichment (6-mer frequency, TF over GST control)","1.62 fold enrichment (6-mer frequency, TF over GST control)","1.95 fold enrichment (6-mer frequency, TF over GST control)","1.69 fold enrichment (6-mer frequency, TF over GST control)","1.92 fold enrichment (6-mer frequency, TF over GST control)"
CGAATT,"1.28 fold enrichment (6-mer frequency, TF over GST control)","1.28 fold enrichment (6-mer frequency, TF over GST control)","1.14 fold enrichment (6-mer frequency, TF over GST control)","1.28 fold enrichment (6-mer frequency, TF over GST control)","1.31 fold enrichment (6-mer frequency, TF over GST control)","1.17 fold enrichment (6-mer frequency, TF over GST control)","1.22 fold enrichment (6-mer frequency, TF over GST control)","1.08 fold enrichment (6-mer frequency, TF over GST control)"
AGTTTC,"1.22 fold enrichment (6-mer frequency, TF over GST control)","1.33 fold enrichment (6-mer frequency, TF over GST control)","1.3 fold enrichment (6-mer frequency, TF over GST control)","1.19 fold enrichment (6-mer frequency, TF over GST control)","1.29 fold enrichment (6-mer frequency, TF over GST control)","1.65 fold enrichment (6-mer frequency, TF over GST control)","1.36 fold enrichment (6-mer frequency, TF over GST control)","1.29 fold enrichment (6-mer frequency, TF over GST control)"
GTTTTA,"1.2 fold enrichment (6-mer frequency, TF over GST control)","1.02 fold enrichment (6-mer frequency, TF over GST control)","1.1 fold enrichment (6-mer frequency, TF over GST control)","1.04 fold enrichment (6-mer frequency, TF over GST control)","1.23 fold enrichment (6-mer frequency, TF over GST control)","1.09 fold enrichment (6-mer frequency, TF over GST control)","1.21 fold enrichment (6-mer frequency, TF over GST control)","1.13 fold enrichment (6-mer frequency, TF over GST control)"
